Source: PubChem BioAssay AID1918 (Vanderbilt High Throughput Screening Facility, 2009)
The whole screen tested about 130,000 compounds, of which about 2,500 (1.9%) were called active.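 How the source made its calls: active means signal ratio slope over the read window, or its plate-corrected B-score, at least 3 SD from the plate mean, either direction; inactive means the rest.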 The sample as a whole holds a higher share of actives than the screen did.

These compounds were tested against ATP-sensitive inward rectifier potassium channel 1 (Homo sapiens) (UniProt P48048) (assay: Kir1.1 channel activity modulation, library screen – cell-based, thallium flux, MLSMR library, primary screen (AID 1918;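 further: B-score of the F/F0 ratio slope over 7 to 12 s after thallium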)). Settings: Tet-inducible ROMK, thallium flux fluorescence; at 10 µM; actives lie on both sides.
ATP-sensitive inward rectifier potassium channel 1 (Homo sapiens), sequence (P48048 whole entry, looked up): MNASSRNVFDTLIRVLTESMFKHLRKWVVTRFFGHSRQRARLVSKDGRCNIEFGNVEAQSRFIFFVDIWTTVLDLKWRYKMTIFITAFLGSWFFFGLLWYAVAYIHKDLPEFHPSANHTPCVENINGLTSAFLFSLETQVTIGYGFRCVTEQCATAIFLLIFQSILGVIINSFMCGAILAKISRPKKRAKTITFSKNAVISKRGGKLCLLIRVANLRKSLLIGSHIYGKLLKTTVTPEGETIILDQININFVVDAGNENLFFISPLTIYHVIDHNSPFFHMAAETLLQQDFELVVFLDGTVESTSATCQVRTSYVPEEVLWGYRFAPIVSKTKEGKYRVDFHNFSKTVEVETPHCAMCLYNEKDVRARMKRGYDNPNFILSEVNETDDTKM
COc1ccccc1N=Nc1c(O)[nH]c(=S)[nH]c1=O was tested, and the B-score was -2.66 (active).
In the case of CC1=C2C(=O)C3C(CC=C4CC(OC5OC(O)C(O)C(O)C5CO)CCC43C)C2CCC12OC1CC(C)CNC1C2C (stereo not given), the B-score is reported as -0.573 (inactive).
For O=C(Nc1cccc2ccccc12)N1CCC2(CC1)OCCO2, the B-score was -0.682 (inactive).
For Cc1cc(C=C2C(=O)NC(=O)NC2=O)c(C)n1-c1ccncc1, the B-score was -3.19 (active).
In the case of O=C1N=c2ccccc2=C/C1=C\c1c(O)[nH]c(=S)[nH]c1=O, the B-score is reported as 0.454 (inactive).
In the case of COc1ccc(NC(=O)N2CCC3(CC2)OCCO3)c(OC)c1, the B-score is reported as -0.624 (inactive).
With Clc1ccc2nc3c(c(-c4ccccc4)c2c1)CNCC3 the B-score was -3.67 (active).
Cc1cc(/C=C2/C(=O)NC(=O)N(Cc3ccco3)C2=O)c(C)n1-c1ccc(C(=O)O)cc1 was tested, and the B-score was 0.104 (inactive).
For OC1/C(=C/c2ccc(C(F)(F)F)cc2)N2CCC1CC2 (stereo not given), the B-score was -1.88 (inactive).
In the case of CC(C)c1ccc(-n2c(O)c(/C=N/N3CCOCC3)c(=O)[nH]c2=S)cc1, the B-score is reported as 0.913 (inactive).
CNC(=O)O/N=C(\N)Cc1csc2ccccc12 was tested, and the B-score was 0.164 (inactive).
With Cc1ccc(-c2cc(C(=O)N3CCC4(CC3)OCCO4)no2)cc1 the B-score was 1.11 (inactive).
With Cc1ccccc1N1C(=O)NC(=O)/C(=C\c2cc(C)n(C)c2C)C1=O the B-score was 0.936 (inactive).
COC(=O)N1C(c2ccccc2)C1c1ccccc1 (stereo not given) was tested, and the B-score was 0.0342 (inactive).
N=c1ccccn1Cc1ccccc1 was tested, and the B-score was 2.77 (active).
With Cc1nc2ccccn2c1P(=S)(N1CCCCC1)N1CCCCC1 the B-score was -3.59 (active).
In the case of O=C(Cn1c(=O)n(CC2CS2)c2ccccc21)N1CCCCC1 (stereo not given), the B-score is reported as 1.36 (inactive).
In the case of CCCOC(=O)C1C2c3ccccc3C(c3ccccc32)C1C(=O)O (stereo not given), the B-score is reported as 0.827 (inactive).
For O=C(COC(=O)Cc1ccccc1)Nc1ccc(F)cc1, the B-score was -0.767 (inactive).
O=c1[nH]c(=O)n(CCc2ccccc2)c(O)c1/C=N/N1CCOCC1 was tested, and the B-score was 0.152 (inactive).
In the case of CCOCCc1c(O)[nH]c(=S)[nH]c1=O, the B-score is reported as -0.807 (inactive).
In the case of CC(Cc1cccs1)NCc1ccc(Cl)cc1 (stereo not given), the B-score is reported as 0.0543 (inactive).
For CN(C)/C=C(\C=[N+](C)C)c1[nH]ncc1[N+](=O)[O-], the B-score was 0.157 (inactive).
For CCCCCCCCCCCCn1ccc(=N)cc1, the B-score was -10.9 (active).
In the case of CC(C)Oc1cccc(C(=O)C2CCCN(C3CCOCC3)C2)c1 (stereo not given), the B-score is reported as 0.0502 (inactive).
CSc1nc2ccc(C)cc2c(=O)n1-c1cccnc1 was tested, and the B-score was -0.218 (inactive).
With CCN1CCN(c2ccc([N+](=O)[O-])cc2C#N)CC1 the B-score was -0.443 (inactive).
In the case of CC(C)CN1CCN(Cc2ccccc2C(F)(F)F)CC1CCO (stereo not given), the B-score is reported as -0.0138 (inactive).
For CC1=C(C(=O)Nc2ccccc2)S(=O)(=O)CCO1, the B-score was 0.94 (inactive).
With O=c1[nH]c(=O)n(-c2ccccc2)c(O)c1C=NC12CN3CN(CN(C3)C1)C2 the B-score was 0.583 (inactive).
